From the supplement of paper PMC10127200
Where a name gives a salt, the structure may show the parent alone.

What was measured:
Assay in all cases: Euclidean distance of Cell Painting phenotypic profile (signed KS, 77 features) to DMSO centroid (dimensionless distance); 5 or 10 uM (library dependent); higher = stronger phenotypic change vs DMSO (phenoactivity)
Conditions in all cases: 48 h
786-O = test system: 786-O
In short: (§1)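 At 10 or 5 uM, as set by the library, and 0.1% DMSO final, compounds were applied for 48 h to five cancer lines and one healthy fibroblast line. Stained cells were imaged confocally at 20X in 9 fields per well, and Harmony extracted 77 features scored as signed Kolmogorov-Smirnov statistics against vehicle wells on the same plate. Profiles underwent plate-position correction, correlation weighting and replicate averaging at the top dose. Phenoactivity is the Euclidean distance from each such profile to the median vehicle profile.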

A549 = test system: A549
In short: as §1

DU145 = test system: DU145
In short: as §1

FB = test system: FB
In short: as §1

HEPG2 = test system: HEPG2
In short: as §1

OVCAR4 = test system: OVCAR4
In short: as §1

| SMILES | Euclidean distance (786-O) | Euclidean distance (A549) | Euclidean distance (DU145) | Euclidean distance (FB) | Euclidean distance (HEPG2) | Euclidean distance (OVCAR4) |
| --- | --- | --- | --- | --- | --- | --- |
| NC(=O)C(c1ccccc1)(c1ccccc1)[C@@H]1CCN(CCc2ccc3c(c2)CCO3)C1 [Darifenacin HBr] | 1.59 | 0.89 | 0.786 | 1.4 | 1.11 | 1.04 |
| CCC[C@@H]1C[C@@H](C(=O)N[C@@H]([C@H]2O[C@H](SC)[C@H](O)[C@@H](O)[C@H]2O)[C@H](C)Cl)N(C)C1 [Clindamycin HCl] | 1.06 | 0.576 | 0.99 | 0.761 | 0.82 | 0.755 |
| CO/N=C(\C(=O)N[C@@H]1C(=O)N2C(C(=O)[O-])=C(C[n+]3cccc4c3CCC4)CS[C@H]12)c1csc(N)n1 [Cefpirome sulfate] | 0.835 | 0.636 | 0.405 | 0.989 | 0.508 | 0.689 |
| CCn1nc(C(=O)O)c(=O)c2cc3c(cc21)OCO3 [Cinoxacin] | 1.03 | 1.18 | 0.942 | 1.56 | 0.617 | 1 |
| CC(C)[C@H](N)C(=O)OCCOCn1cnc2c(=O)nc(N)[nH]c21 [Valaciclovir HCl] | 1.18 | 1.31 | 2.3 | 0.774 | 1.28 | 1.37 |
| OC(CCCN1CCCCC1)(c1ccccc1)c1ccccc1 [Diphenidol HCl] | 1.04 | 0.66 | 0.884 | 0.867 | 0.89 | 1.09 |
| CC(=C(CCOC(=O)C(C)C)SSC(CCOC(=O)C(C)C)=C(C)N(C=O)Cc1cnc(C)nc1N)N(C=O)Cc1cnc(C)nc1N (stereo in doubt) [Sulbutiamine] | 1.35 | 0.871 | 0.854 | 1.12 | 0.637 | 1.49 |
| COCCCC/C(=N\OCCN)c1ccc(C(F)(F)F)cc1 [Fluvoxamine maleate] | 1.27 | 0.895 | 0.762 | 1.25 | 1.1 | 1.58 |
| OCCN1CCN(CC/C=C2/c3ccccc3Sc3ccc(C(F)(F)F)cc32)CC1 [Flupenthixol dihydrochloride] | 1.63 | 2.21 | 1.71 | 2.52 | 2.68 | 2.01 |
| O=C(/C=C/c1ccccc1)NC(NC(=S)Nc1cccc2cccnc12)C(Cl)(Cl)Cl (configuration not stated) [Salubrinal] | 0.979 | 1.28 | 1 | 1.21 | 1.04 | 1.28 |
| COCCCOc1ccnc(C[S+]([O-])c2nc3ccccc3[nH]2)c1C (configuration not stated) [Rebeprazole sodium] | 0.719 | 0.641 | 0.763 | 1.22 | 1.54 | 0.777 |
| CNC[C@H](O)c1ccc(O)c(O)c1 [Epinephrine HCl] | 1.19 | 0.611 | 0.9 | 0.733 | 0.644 | 0.893 |
| CN(C)CCc1c[nH]c2ccc(CS(=O)(=O)N3CCCC3)cc12 [Almotriptan Malate] | 1.05 | 0.798 | 0.545 | 1.14 | 1.78 | 1.51 |
| COC(=O)c1ccccc1O [Methyl salicylate] | 0.625 | 0.514 | 0.585 | 0.713 | 0.768 | 0.636 |
| CC[C@H](C)[C@@H]1NC(=O)[C@H](Cc2ccc(O)cc2)NC(=O)[C@@H](N)CSSC[C@@H](C(=O)N2CCC[C@H]2C(=O)N[C@@H](CC(C)C)C(=O)NCC(N)=O)NC(=O)[C@H](CC(N)=O)NC(=O)[C@H](CCC(N)=O)NC1=O [Oxytocin (Syntocinon)] | 1.83 | 1.77 | 0.912 | 1.41 | 0.745 | 0.928 |
| Nc1nc2[nH]cc(CCc3ccc(C(=O)N[C@@H](CCC(=O)O)C(=O)O)cc3)c2c(=O)[nH]1 [Pemetrexed] | 1.73 | 2.69 | 1.14 | 0.521 | 1.85 | 3.1 |
| CN(CCCCCCCCCCN(C)C(=O)Oc1cccc([N+](C)(C)C)c1)C(=O)Oc1cccc([N+](C)(C)C)c1 [Demecarium Bromide] | 0.786 | 0.898 | 0.6 | 1.07 | 1.17 | 1.24 |
| Nc1ncnc2c1ncn2[C@@H]1O[C@H](CO)[C@@H](O)[C@@H]1O [Vidarabine monohydrate] | 0.895 | 1.22 | 0.966 | 0.665 | 1.66 | 1.18 |
| C=CCNC(N)=S [Allylthiourea] | 1.12 | 0.909 | 0.907 | 0.873 | 0.823 | 1.54 |
| C[C@H](Nc1ncnc2nc[nH]c12)c1cc2cccc(Cl)c2c(=O)n1-c1ccccc1 [Duvelisib (IPI-145. INK1197)] | 2.36 | 1.56 | 2.77 | 2.98 | 1.32 | 1.91 |
| CNc1ncc(-c2ccc3c(=O)c(C(=O)O)cn(C4CC4)c3c2C)cc1C [Ozenoxacin] | 1.31 | 0.846 | 0.593 | 1.13 | 1.01 | 0.85 |
| CCN(CC)Cc1cc(Nc2ccnc3cc(Cl)ccc23)ccc1O [Amodiaquine] | 2.2 | 2.16 | 1.37 | 3.19 | 2.51 | 2.02 |
| NCCCC[C@H](NC(=O)[C@@H](NC(=O)[C@H](Cc1c[nH]c2ccccc12)NC(=O)[C@H](CCCCN)NC(=O)[C@H](CCCCN)NC(=O)[C@H](Cc1c[nH]c2ccccc12)NC(=O)[C@H](Cc1c[nH]c2ccccc12)NC(=O)[C@H](CCCCN)NC(=O)[C@@H](N)CCCCN)C(c1ccccc1)c1ccccc1)C(N)=O | 4.67 | 1.24 | 1.35 | 1.8 | 1.2 | 2.23 |
| C#CCN(C)Cc1ccccc1 [Pargyline hydrochloride] | 1.39 | 0.874 | 1.18 | 1.16 | 0.696 | 1.43 |

| SMILES | Euclidean distance (786-O) | Euclidean distance (A549) | Euclidean distance (DU145) | Euclidean distance (FB) | Euclidean distance (HEPG2) | Euclidean distance (OVCAR4) |
| --- | --- | --- | --- | --- | --- | --- |
| Cc1c(O)c(=O)ccn1C [Deferiprone] | 1.58 | 0.809 | 1.07 | 1.18 | 0.561 | 0.947 |
| Cc1cc(Nc2cc(N3CCN(C)CC3)nc(Sc3ccc(NC(=O)C4CC4)cc3)n2)n[nH]1 [VX-680 (Tozasertib. MK-0457)] | 2.67 | 3.95 | 3.26 | 3.01 | 1.92 | 2.98 |
| O=C(O)/C=C/c1ccc(Cn2ccnc2)cc1 [Ozagrel HCl] | 0.843 | 0.862 | 1.12 | 0.899 | 1.97 | 1.61 |
| C[S+]([O-])c1ccc(-c2nc(-c3ccc(F)cc3)c(-c3ccncc3)[nH]2)cc1 (configuration not stated) | 1.84 | 0.978 | 1.1 | 1.03 | 2.4 | 1.33 |
| CCCCCOc1ccc(-c2cc(-c3ccc(C(=O)N[C@H]4C[C@@H](O)[C@@H](O)NC(=O)[C@@H]5[C@@H](O)[C@@H](C)CN5C(=O)[C@H]([C@H](O)CC(N)=O)NC(=O)[C@H]([C@H](O)[C@@H](O)c5ccc(O)c(OS(=O)(=O)O)c5)NC(=O)[C@@H]5C[C@@H](O)CN5C(=O)[C@H]([C@@H](C)O)NC4=O)cc3)no2)cc1 [Micafungin Sodium] | 1.25 | 1.24 | 1.1 | 1.25 | 1.15 | 1.27 |
| C1N2CN3CN1CN(C2)C3 [Methenamine] | 1.23 | 0.437 | 0.592 | 0.896 | 0.586 | 1.2 |
| CCCc1nc(C(C)(C)O)c(C(=O)OCc2oc(=O)oc2C)n1Cc1ccc(-c2ccccc2-c2nnn[nH]2)cc1 [Olmesartan Medoxomil] | 2.78 | 2.49 | 2.38 | 3.38 | 3.32 | 3.28 |
| O=C(Nc1ccc(S(=O)(=O)Nc2ccccc2Cl)c(Cl)c1)c1ccccn1 | 0.876 | 0.81 | 0.6 | 0.594 | 0.744 | 0.782 |
| CC(S)C(=O)NCC(=O)O (configuration not stated) [Tiopronin] | 1.57 | 0.822 | 1.09 | 0.869 | 2.07 | 1.32 |
| Cc1cc2c(cc1CC(=O)c1sccc1S(=O)(=O)Nc1onc(C)c1Cl)OCO2 [Sitaxentan sodium] | 0.839 | 0.821 | 0.942 | 0.796 | 0.95 | 1.46 |
| CCCCCN(C)CCC(O)(P(=O)(O)O)P(=O)(O)O [Ibandronate sodium] | 1.42 | 1.09 | 0.856 | 1.59 | 1.38 | 1.49 |
| CC(C)CCNC(=O)[C@H](CC(C)C)NC(=O)[C@H]1O[C@@H]1C(=O)O [Loxistatin Acid (E-64C)] | 1.6 | 2.18 | 1.48 | 1.04 | 1.44 | 1.5 |
| O=C(Oc1ccccc1C(=O)O)c1ccccc1O [Sasapyrine] | 0.578 | 0.394 | 0.556 | 0.969 | 0.413 | 1.18 |
| NC[C@H](O)c1ccc(O)c(O)c1 [Noradrenaline bitartrate monohydrate] | 1.19 | 0.515 | 0.963 | 1.17 | 0.697 | 0.846 |
| CC[C@H]1OC(=O)[C@H](C)[C@@H](O[C@H]2C[C@@](C)(OC)[C@@H](O)[C@H](C)O2)[C@H](C)[C@@H](O[C@@H]2O[C@H](C)C[C@H](N(C)C)[C@H]2O)[C@](C)(O)C[C@@H](C)C(=O)[C@H](C)[C@@H](O)[C@]1(C)O [Erythromycin] | 1.41 | 1.02 | 1.69 | 1.16 | 3.29 | 1.43 |
| COc1ccc(C(=O)Nc2sc3c(c2C(N)=O)CCCC3)cc1OC | 1.04 | 2.61 | 1.02 | 0.845 | 0.747 | 2.82 |
| O=C(CCCCCN1C(=O)c2cccc3cccc(c23)C1=O)NO [Scriptaid] | 3.19 | 3.02 | 2.28 | 3.75 | 2.92 | 3.33 |
| CCOC(=O)[C@H](CCc1ccccc1)N[C@@H](C)C(=O)N1C(=O)N(C)C[C@H]1C(=O)O [Imidapril HCl] | 0.604 | 0.657 | 0.965 | 1.1 | 1.55 | 1.05 |
| OC(CN1CCN(c2cccc(Cl)c2)CC1)C(c1ccccc1)c1ccccc1 (configuration not stated) | 1.08 | 1.33 | 0.908 | 1.03 | 0.858 | 1.16 |
| Cc1cc(C)c(/C=C2\C(=O)Nc3ccccc32)[nH]1 [Semaxanib (SU5416)] | 2.05 | 1.16 | 1.09 | 1.08 | 0.527 | 0.885 |
| CCCc1ncc(C[n+]2ccccc2C)c(N)n1 [Amprolium HCl] | 1.47 | 0.883 | 1.08 | 1.27 | 0.679 | 1.39 |
| CCOC(=O)C1=C(N)Oc2ccc(Br)cc2C1C(C#N)C(=O)OCC (configuration not stated) | 0.871 | 1.18 | 1.12 | 1.03 | 1.03 | 0.791 |
| O=C(O)C(=O)O.[NH-][C@@H]1CCCC[C@H]1[NH-].[Pt+2] [Oxaliplatin] | 3.37 | 3.26 | 1.5 | 2.95 | 3.19 | 3.47 |
